Bioassay records as filed in PubChem.
Bim-Mcl-1: inhibitors of Bim peptide binding to Mcl-1, primary screen, biochemical, bead-based flow cytometry, multiplex | Induced myeloid leukemia cell differentiation protein Mcl-1 (Homo sapiens), Q07820 | AID 1009, 2008 | inhibition, % at 10 µM | 0.1% of 190,000 active | Bim peptide-Mcl-1 binding; in the data active = inhibition above about 40%;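 note: 0% = no compound tracer wells and 100% = peptide blocker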
Mcl1 Noxa PPI: Mcl-1/Noxa binding inhibitors, primary screen, biochemical, TR-FRET, 1536-well; AID 1022, 2008; TR-FRET Mcl-1/Noxa peptide binding, 2 h; inhibition, % at 21.7 µM; 1.5% of 220,000 active; Induced myeloid leukemia cell differentiation protein Mcl-1 (Homo sapiens), Q07820;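 active = compounds that cut the protein-peptide binding signal by more than 50% relative to plate controls in a single-dose test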;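 note: His-tagged Mcl-1 with rhodamine Noxa BH3 peptide and terbium anti-His antibody; 0% = Mcl-1 plus Noxa peptide wells and 100% = peptide-only wells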
TLR9-MyD88 block: inhibitors of TLR9-MyD88 association in cells, primary screen, cell-based, CHO, BLA complementation, fluorescence | inhibition, % at 4.98 µM | 0.21% of 340,000 active | Toll-like receptor 9 (Homo sapiens) + Myeloid differentiation primary response protein … | CCF4 FRET ratio;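 active = inhibition above the mean over all tested compounds plus 3 SD, cut at about 21% in these data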;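 note: 0% = DMSO only wells and 100% = clavulanate BLA inhibitor control wells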
Mcl1-Bid inh: Mcl-1/Bid binding inhibitors, primary screen, biochemical, TR-FRET, 1536-well; Induced myeloid leukemia cell differentiation protein Mcl-1 (Homo sapiens), Q07820; TR-FRET Mcl-1/Bid-Dy647 peptide binding; inhibition, % at 21.7 µM; 0.97% of 220,000 active; AID 1021, 2008;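 active = compounds that cut the binding signal by more than half at the single screening dose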;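 note: His-tagged Mcl-1 with europium anti-His antibody binding Bid BH3 peptide; 0% = Mcl-1 plus peptide wells and 100% = peptide-only wells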
TLR4 MyD88 comp: inhibitors of TLR4-MyD88 association in cells, primary screen, cell-based, HeLa CL3-4, BLA complementation, FRET ratio | HeLa CL3-4 TLR4/MyD88 BLA complementation | inhibition, % at 8.4 µM | 0.18% of 200,000 active | AID 861, 2007; in the data active = inhibition above about 25%;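 note: 0% = vehicle and 100% = reference inhibitor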
NOD2 RIPK2 PPI: NOD2-RIPK2 binding disruptors in cells, primary screen, fluorescence, CHO cells, BLA complementation | AID 624267, 2012 | inhibition, % at 4.98 µM | 0.38% of 360,000 active | CCF4 ratio; in the data active = inhibition above about 21%;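 note: 0% = vehicle only and 100% = reference blocker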
Target sequence (O43353 whole entry, looked up): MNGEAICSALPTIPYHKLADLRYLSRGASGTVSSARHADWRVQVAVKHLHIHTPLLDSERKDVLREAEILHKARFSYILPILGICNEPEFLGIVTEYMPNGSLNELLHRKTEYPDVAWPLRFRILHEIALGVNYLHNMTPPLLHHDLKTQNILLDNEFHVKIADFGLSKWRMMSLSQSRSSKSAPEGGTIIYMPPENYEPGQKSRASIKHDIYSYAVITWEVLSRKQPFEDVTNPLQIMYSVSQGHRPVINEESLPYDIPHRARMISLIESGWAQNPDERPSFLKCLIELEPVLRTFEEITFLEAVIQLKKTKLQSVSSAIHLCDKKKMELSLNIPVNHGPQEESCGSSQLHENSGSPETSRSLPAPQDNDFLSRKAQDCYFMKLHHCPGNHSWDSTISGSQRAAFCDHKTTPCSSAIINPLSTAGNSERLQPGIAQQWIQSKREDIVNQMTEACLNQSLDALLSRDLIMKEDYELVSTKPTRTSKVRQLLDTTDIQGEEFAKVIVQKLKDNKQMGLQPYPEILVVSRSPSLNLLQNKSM
* hit, by the source's call. Rows were chosen to be rich in hits. Some 1.8% of all compounds tested hit in one or more screens of this group.

Screening C=CCn1c(C)c(C(C)=O)c(N2CCN(C(c3ccccc3)c3ccccc3)CC2)nc1=S returned Bim-Mcl-1 -6, Mcl1 Noxa PPI 9, TLR9-MyD88 block 8, Mcl1-Bid inh -28, TLR4 MyD88 comp -12 and NOD2 RIPK2 PPI 3.
Screening CCn1c(-c2ccc3ncccc3c2)n[nH]c1=S returned Bim-Mcl-1 -4, Mcl1 Noxa PPI 10, TLR9-MyD88 block -3, Mcl1-Bid inh -73, TLR4 MyD88 comp 8 and NOD2 RIPK2 PPI -12.
For COc1ccc(NC(=O)CN2C(=O)/C(=C3\SC(=S)N(CCC(=O)O)C3=O)c3ccccc32)cc1 the results were TLR9-MyD88 block 6 and NOD2 RIPK2 PPI -7.
O=C(NCc1ccccc1)c1ccc2nccnc2c1 was read as Bim-Mcl-1 0, Mcl1 Noxa PPI -5, TLR9-MyD88 block 4, Mcl1-Bid inh 9, TLR4 MyD88 comp -8 and NOD2 RIPK2 PPI -5.
`CCOC(=O)c1cc2c(=O)n3cccc(C)c3nc2n(Cc2ccco2)c1=NC(=O)c1cccnc1` gave Bim-Mcl-1 13, Mcl1 Noxa PPI 69*, TLR9-MyD88 block 7, Mcl1-Bid inh -14, TLR4 MyD88 comp 6 and NOD2 RIPK2 PPI -3.
COc1ccc(CCNC(=O)c2ccc3ccccc3n2)cc1 was read as TLR9-MyD88 block -5 and NOD2 RIPK2 PPI 2.
Screening O=C(Nc1ccc2ccccc2c1)OC1CCS(=O)(=O)C1 (stereo not drawn) returned NOD2 RIPK2 PPI -6.
Screening O=C(NCCCCc1ccccc1)C1CC(c2ccccc2[N+](=O)[O-])=NO1 (stereo not drawn) returned Bim-Mcl-1 -3, Mcl1 Noxa PPI 100*, TLR9-MyD88 block -11, Mcl1-Bid inh 8, TLR4 MyD88 comp -5 and NOD2 RIPK2 PPI 7.
Screening COc1ccccc1N1CCN(CCCNC(=O)C2CCCN(c3ncnc4c3nc3n4CCCCC3)C2)CC1 (stereo not drawn) returned TLR9-MyD88 block 2 and NOD2 RIPK2 PPI -4.
`COc1ccc(CNCC(=O)Nc2sccc2C#N)cc1` gave Bim-Mcl-1 -4, Mcl1 Noxa PPI 53*, Mcl1-Bid inh 28 and TLR4 MyD88 comp -7.
`CC1CCC(C(C)C)C(OC(=O)C[n+]2cc(-c3ccc(Cl)cc3)n3c2CCC3)C1` (stereo not drawn) gave Mcl1 Noxa PPI 36, TLR9-MyD88 block -6, Mcl1-Bid inh 92* and NOD2 RIPK2 PPI 3.
`CCN(CC)CCNC(=O)C(=O)Nc1cc2c3c(c1)CCC(=O)N3CCC2` gave TLR9-MyD88 block 5 and NOD2 RIPK2 PPI -2.
`C#CCOCCOCCOCCNc1nc(N2CCN(C(=O)[C@H](Cc3ccc(O)cc3)n3cc([C@@H](N)C(C)CC)nn3)CC2)nc(N2CCN(C(=O)[C@H](Cc3cc4ccccc4[nH]3)n3cc([C@@H](N)C(C)CC)nn3)CC2)n1` (stereo partly drawn) gave Bim-Mcl-1 -2, Mcl1 Noxa PPI 44, TLR9-MyD88 block 10, Mcl1-Bid inh 69*, TLR4 MyD88 comp 12 and NOD2 RIPK2 PPI -2.
Screening O=C(Nc1ccc(Cl)cc1)c1cc2c(cc1O)[nH]c1ccccc12 returned Mcl1 Noxa PPI 61*, TLR9-MyD88 block 7, Mcl1-Bid inh 34 and NOD2 RIPK2 PPI 10.
COc1cc(/C=C/C(=O)OCC(=O)N(C)CC(=O)Nc2ccc(F)cc2)ccc1OC(F)F was read as TLR9-MyD88 block 6 and NOD2 RIPK2 PPI -7.
For C=CC(c1ccccc1)C(C(=O)c1ccccc1)N(C)C (stereo not drawn) the results were Bim-Mcl-1 -1, Mcl1 Noxa PPI -9, TLR9-MyD88 block -1, Mcl1-Bid inh 82*, TLR4 MyD88 comp -5 and NOD2 RIPK2 PPI 1.
CN1CCc2c(sc3c2C(=O)NC(c2cccc(OC(=O)c4cccs4)c2)N3)C1 (stereo not drawn) was read as Bim-Mcl-1 -1, Mcl1 Noxa PPI 58*, TLR9-MyD88 block -1, Mcl1-Bid inh -6, TLR4 MyD88 comp 0 and NOD2 RIPK2 PPI -1.
Screening COC(=O)N(NC(=O)C(O)(c1ccccc1)c1ccccc1)c1ccccc1 returned Bim-Mcl-1 -6, Mcl1 Noxa PPI 16, TLR9-MyD88 block -4, Mcl1-Bid inh 60*, TLR4 MyD88 comp 7 and NOD2 RIPK2 PPI -5.
Screening CCn1c(-c2ccccc2)csc1=Nc1ccc(O)cc1 returned Bim-Mcl-1 1, Mcl1 Noxa PPI 64*, TLR9-MyD88 block -1, Mcl1-Bid inh -35, TLR4 MyD88 comp -16 and NOD2 RIPK2 PPI 4.
`O=c1[nH]c(CN2CCN(c3ccc(O)cc3)CC2)nc2scc(-c3ccc(Cl)cc3)c12` gave Bim-Mcl-1 11, Mcl1 Noxa PPI 66*, TLR9-MyD88 block 6, Mcl1-Bid inh -55, TLR4 MyD88 comp -12 and NOD2 RIPK2 PPI 2.
Screening C=CCn1c(O)c(C2=c3ccccc3=NC2=O)sc1=Nc1ccc(O)cc1 returned Mcl1 Noxa PPI 52*, TLR9-MyD88 block -10, Mcl1-Bid inh -15 and NOD2 RIPK2 PPI -14.
Screening CCCCC1CCc2[nH]nc(C(=O)O)c2C1 (stereo not drawn) returned TLR9-MyD88 block 5 and NOD2 RIPK2 PPI -5.
Screening COc1cccc2[nH]c3c(N4CCc5ccccc5C4)ncnc3c12 returned Mcl1 Noxa PPI 62* and Mcl1-Bid inh -13.
For N#C/C(=C/c1ccco1)C(N)=S the results were Mcl1 Noxa PPI -6, TLR9-MyD88 block 6, Mcl1-Bid inh -12 and NOD2 RIPK2 PPI -13.
For CCOC(=O)C1=CC[C@@H](c2ccccc2)N(S(=O)(=O)c2ccc(C)cc2)[C@H]1c1ccc(C#N)cc1 the results were NOD2 RIPK2 PPI 7.
`Cc1ccc(C(=O)N2CCN(S(=O)(=O)N3CCCCC3)CC2)cc1` gave TLR9-MyD88 block -5 and NOD2 RIPK2 PPI 2.
`CCCCC[C@@H]1[C@H]2[C@H]3C(=O)N(c4ccccc4)C(=O)[C@H]3CC(=O)[C@H]2[C@H](c2ccccc2)N1S(=O)(=O)c1ccc(C)cc1` gave NOD2 RIPK2 PPI 2.
Screening CS(=O)(=O)N1CCN(c2ccc(NC(=O)C(c3ccccc3)c3ccccc3)cc2)CC1 returned Bim-Mcl-1 -2, Mcl1 Noxa PPI 3, TLR9-MyD88 block 4, Mcl1-Bid inh -35, TLR4 MyD88 comp -10 and NOD2 RIPK2 PPI -7.
Screening CN(C(=O)CSc1nc2[nH]ncc2c(=O)[nH]1)c1ccccc1 returned TLR9-MyD88 block 4 and NOD2 RIPK2 PPI -2.
For COc1ccc(F)cc1S(=O)(=O)NCC1CCCO1 (stereo not drawn) the results were TLR9-MyD88 block -10 and NOD2 RIPK2 PPI 6.
